This is a sample that favours compounds with a hit; in the whole collection about 3.6% have one here.
Peg3 prom inh = reduces Peg3 promoter-driven luciferase expression in HeLa; HeLa PEG-Prom luciferase reporter, luminescence, overnight; inhibition, % at 20 µM; 1.7% of 360,000 active; AID 588405;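 active = inhibition of at least 50% at 20 µM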
KKLEB cytotox = reduces viability of KKLEB cystic fibrosis airway cells; KKLEB CF airway cells viability, ATPlite luminescence, overnight; stronger effect = lower value; cells stimulated with P. aeruginosa culture filtrate; activity change (cytotoxicity), % at 5 µM; 0.36% of 360,000 active; AID 602141;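 active = corrected activity change at or below -50% at 5 µM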
HSP90 refold inh = HSP90 refolding inhibition in rabbit reticulocyte lysate; luciferase refolding luminescence, 3 h; inhibition, % at 5.6 µM; 0.91% of 290,000 active; AID 1789;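 active = inhibition above the screen-wide mean plus 3 SD, computed separately per campaign, cut at about 16% in these data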;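 note: inhibitors lower the luminescence because luciferase stays unfolded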
CF NFkB inh = blocks PAF-induced NF-kB reporter in cystic fibrosis cells; KKLEB NF-kB-GFP reporter, GFP fluorescence overnight; inhibition, % at 5 µM; 0.86% of 360,000 active;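 active = at least 50% inhibition at 5 µM, scaled per plate between neutral and stimulator controls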;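 note: PAF is a Pseudomonas aeruginosa culture filtrate used as stimulus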
Mdm2-MdmX inh = human Mdm2/MdmX binding inhibition. inhibition, % at 8 µM. AID 485346. 3% of 330,000 active. SaOS-2 split-luciferase Mdm2/MdmX complementation, luminescence. O15151+Q00987;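 active = inhibition of at least 50% at 8 µM in the primary screen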
Target sequence (O15151 whole entry, looked up): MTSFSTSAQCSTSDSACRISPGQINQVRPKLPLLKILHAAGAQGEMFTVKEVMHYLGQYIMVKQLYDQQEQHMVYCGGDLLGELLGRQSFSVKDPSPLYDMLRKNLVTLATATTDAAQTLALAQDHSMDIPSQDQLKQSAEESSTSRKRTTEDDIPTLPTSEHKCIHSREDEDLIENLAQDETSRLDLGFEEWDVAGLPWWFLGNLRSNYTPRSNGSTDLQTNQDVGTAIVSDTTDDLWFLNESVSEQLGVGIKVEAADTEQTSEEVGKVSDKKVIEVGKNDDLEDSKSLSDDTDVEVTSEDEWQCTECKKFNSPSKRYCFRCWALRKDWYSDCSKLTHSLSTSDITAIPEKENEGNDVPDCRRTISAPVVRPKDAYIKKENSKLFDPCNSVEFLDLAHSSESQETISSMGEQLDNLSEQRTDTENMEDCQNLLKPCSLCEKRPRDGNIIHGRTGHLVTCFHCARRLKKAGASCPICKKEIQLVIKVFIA
Target sequence (Q00987 whole entry, looked up): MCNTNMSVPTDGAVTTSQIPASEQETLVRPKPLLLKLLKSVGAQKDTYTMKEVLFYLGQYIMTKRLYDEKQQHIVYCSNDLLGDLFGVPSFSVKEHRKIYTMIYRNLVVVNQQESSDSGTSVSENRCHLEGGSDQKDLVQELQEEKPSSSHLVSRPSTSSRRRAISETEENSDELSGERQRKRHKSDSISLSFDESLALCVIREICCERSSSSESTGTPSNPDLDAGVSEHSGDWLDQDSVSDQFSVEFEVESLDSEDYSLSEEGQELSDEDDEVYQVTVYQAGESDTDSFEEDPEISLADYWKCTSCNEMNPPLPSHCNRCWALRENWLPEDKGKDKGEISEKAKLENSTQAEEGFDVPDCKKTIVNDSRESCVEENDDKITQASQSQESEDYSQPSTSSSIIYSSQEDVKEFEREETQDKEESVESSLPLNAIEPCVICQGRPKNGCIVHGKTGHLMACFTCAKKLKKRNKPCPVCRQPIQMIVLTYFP
LGR2 antag = Drosophila LGR2 receptor signaling inhibition. AID 720647. inhibition, % at 9.99 µM. 0.35% of 380,000 active. HEK293 LGR2, CRE-luciferase, bursicon-stimulated, 4 h;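 active = drop in luminescence signal, shown as inhibition above about 50% in the replicate tests, limit read from the data, passing the limit was not always enough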;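 note: agonist challenge used bursicon conditioned medium at about half maximal strength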
Mdm2 MdmX conf = human Mdm2/MdmX binding inhibition, confirmed | shares compounds with Mdm2-MdmX inh | luminescent assay | inhibition, % at 8 µM | 55% of 10,000 active | AID 489028; in the data active = inhibition above about 40%
Full FLuc ctr = inhibits full-length luciferase, flagging false Mdm2/MdmX hits | 77% of 6,200 active | SaOS-2 full-length luciferase counterscreen, luminescence | AID 504607 | inhibition, % at 8 µM | shares compounds with Mdm2-MdmX inh;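 active = mean inhibition at 8 µM reaching about 37%, which flags the compound as non-specific, limit read from the data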;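 note: p53-null SaOS-2 cells with luciferase driven by a doxycycline-inducible promoter; compound on cells about two nights before reading with doxycycline added after day one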
Each line names hits and unclear results; the compound was inactive in the other large screens (follow-up assays come after a bar, where shown).

CN1C(=O)c2cc(NC(=O)c3ccc(C(F)(F)F)cc3)ccc2OC[C@H]2O[C@H](CC(=O)NCc3ccc4c(c3)OCO4)CC[C@@H]21	none (no result: Peg3 prom inh, KKLEB cytotox, HSP90 refold inh, CF NFkB inh, Mdm2-MdmX inh)
Cc1[nH]c2ccccc2c1C(C[N+](=O)[O-])c1ccco1 (stereo not drawn)	none
COc1cccc(S(=O)(=O)N(C)C[C@@H]2Oc3ncc(C#CCN(C)C)cc3C(=O)N([C@@H](C)CO)C[C@@H]2C)c1	none (no result: Peg3 prom inh, KKLEB cytotox, HSP90 refold inh, CF NFkB inh, Mdm2-MdmX inh)
COc1ccc(/C=N/NC(=O)CCn2c3ccccc3c3ccccc32)cc1O	Mdm2-MdmX inh 53 (no result: LGR2 antag) | Mdm2 MdmX conf 58 | Full FLuc ctr 60
CC(=O)CSc1nnc2c3ccccc3nc(C(C)(C)C)n12	none
CCOc1ccc(NC(=O)CCCOc2cc(=O)n(C)c3ccccc23)cc1	Mdm2-MdmX inh 52 (no result: LGR2 antag) | Mdm2 MdmX conf inactive
N#Cc1c(-c2ccccc2)cc(-c2ccc(O)cc2)nc1N	none
O=C(Cc1csc(Nc2nc(=S)[nH]c3ccccc23)n1)NCCCN1CCN(c2ccccc2F)CC1	Peg3 prom inh 67.5, Mdm2-MdmX inh 97.9 | Mdm2 MdmX conf inactive
COC(=O)c1ccc(COc2ccc(-c3nnn(CC(N)=O)n3)cc2)cc1	Mdm2-MdmX inh 56 (no result: LGR2 antag) | Mdm2 MdmX conf inactive
COc1cc2c(c(OC)c1OC)-c1ccc(OC)c(=O)cc1[C@@H](N(C)CC#CCO)CC2	Mdm2-MdmX inh 51 | Mdm2 MdmX conf 53 | Full FLuc ctr 117
C[C@H]1CN([C@@H](C)CO)C(=O)Cc2cc(NS(C)(=O)=O)ccc2O[C@@H]1CN(C)C(=O)NC1CCCCC1	none (no result: Peg3 prom inh, KKLEB cytotox, HSP90 refold inh, CF NFkB inh, Mdm2-MdmX inh)
CN1[C@@H]2c3ccc(-c4cccnc4)c(=O)n3C[C@@H]2[C@@H](CO)[C@@H]1C(=O)NC1Cc2ccccc2C1	none (no result: Peg3 prom inh, KKLEB cytotox, HSP90 refold inh, CF NFkB inh, Mdm2-MdmX inh)
O=C(NC1CCCC1)C(c1ccc(F)cc1)N(Cc1ccc(F)cc1)C(=O)c1ccn[nH]1 (stereo not drawn)	none (no result: LGR2 antag)
O=C1CC(c2ccc3c(c2)OCCO3)Oc2ccccc21 (stereo not drawn)	none
CC(=O)c1c(C)[nH]c(C(=O)CSc2ncnc3sc(-c4ccccc4)cc23)c1C	Mdm2-MdmX inh 51 (no result: LGR2 antag) | Mdm2 MdmX conf inactive
Cc1ccc(NC(=O)c2cc3c(=O)oc4ccccc4c3s2)nc1	Mdm2-MdmX inh 63 | Mdm2 MdmX conf inactive
CO[C@@H]1CN(C)C(=O)c2ccc(NC(=O)NC(C)C)cc2OC[C@@H](C)N(C(=O)CC2CC2)C[C@H]1C	none (no result: Peg3 prom inh, KKLEB cytotox, HSP90 refold inh, CF NFkB inh, Mdm2-MdmX inh)
Cc1ccc(NC(=S)N=Nc2c(O)[nH]c3ccccc23)cc1	Mdm2-MdmX inh 65 | Mdm2 MdmX conf 52 | Full FLuc ctr 67
CC[C@@]1(C(=O)OC)N[C@H](CN(C)C(=O)Nc2ccc(C(F)(F)F)cc2)[C@@H]2C(=O)N(Cc3ccccc3)C(=O)[C@@H]21	Mdm2-MdmX inh 84 (no result: HSP90 refold inh) | Mdm2 MdmX conf 81 | Full FLuc ctr inactive
CCOc1ccc(S(=O)(=O)NCc2ccncc2)cc1NC(=O)c1ccccc1	none (no result: HSP90 refold inh)
CC(NCc1ccc(OCc2ccc(Cl)cc2)cc1)C(O)c1ccccc1 (stereo not drawn)	Peg3 prom inh 104, Mdm2-MdmX inh 100 | Mdm2 MdmX conf 60 | Full FLuc ctr 52
C[C@]12C(=O)N(c3ccc(C(F)(F)F)cc3)C(=O)N1[C@H]1c3ccccc3OC[C@@H]1[C@H]2c1ccccc1	CF NFkB inh 60, Mdm2-MdmX inh 57 (no result: HSP90 refold inh) | Mdm2 MdmX conf inactive
O=[N+]([O-])c1cc(Br)c(Nc2ccccc2)c([N+](=O)[O-])c1	Mdm2-MdmX inh 92 | Mdm2 MdmX conf 50 | Full FLuc ctr 79
Oc1ccc(-c2csc(Nc3ccc4c(c3)OCO4)n2)c(O)c1	none (no result: HSP90 refold inh, Mdm2-MdmX inh)
Cc1ccc(C(=O)N/N=C/c2ccc(-c3cccc(C(F)(F)F)c3)o2)cn1	Mdm2-MdmX inh 58 (no result: LGR2 antag) | Mdm2 MdmX conf 53 | Full FLuc ctr 50
C[C@@H]1CN([C@@H](C)CO)C(=O)c2cc(-c3ccncc3)cnc2O[C@@H]1CN(C)C(=O)C1CC1	none (no result: Peg3 prom inh, KKLEB cytotox, HSP90 refold inh, CF NFkB inh, Mdm2-MdmX inh)
COc1ccc(N2C(=O)/C(=C/c3ccc([N+](=O)[O-])cc3)C=C2c2ccccc2)cc1	none (no result: LGR2 antag)
Cc1cc(C)cc(NC(=O)c2cc(C)n(Cc3cccs3)c2C)c1	none
Cc1ccc(C(=O)c2cc([N+](=O)[O-])ccc2N2CCN(C)CC2)cc1	Mdm2-MdmX inh 50.3 | Mdm2 MdmX conf 60.1 | Full FLuc ctr 54.6
O=C(C[C@H]1CC[C@@H]2[C@H](COC[C@H](O)CN2CCC(F)(F)F)O1)NCC1CCCCC1	none (no result: Peg3 prom inh, KKLEB cytotox, HSP90 refold inh, CF NFkB inh, Mdm2-MdmX inh)
CCOc1cccc(/C=N/Nc2ccc(S(=O)(=O)N(CC)CC)cn2)c1O	Mdm2-MdmX inh 81 | Mdm2 MdmX conf 85 | Full FLuc ctr 55
C/C(=N/NC(=O)c1nnn(-c2nonc2N)c1COc1ccccc1)c1ccc(O)cc1	Mdm2-MdmX inh 74.9 | Mdm2 MdmX conf inactive
CC(=O)c1c(C)[nH]c(C(=O)CSc2nnc(-c3ccccc3)n2Cc2ccc3c(c2)OCO3)c1C	Mdm2-MdmX inh 77 | Mdm2 MdmX conf inactive
CCOc1ccc2nc3cc(NCc4ccc(OC)cc4)ccc3c(N)c2c1	Peg3 prom inh 93, Mdm2-MdmX inh 97 | Mdm2 MdmX conf 85 | Full FLuc ctr inactive
Nc1c(N(CCC2=CCCCC2)C(=O)COc2ccc(F)cc2)c(=O)[nH]c(=O)n1Cc1ccccc1	Peg3 prom inh 97, Mdm2-MdmX inh 53 (no result: HSP90 refold inh, LGR2 antag) | Mdm2 MdmX conf inactive
CCc1sc(C(=O)Nc2ccc(NC(C)=O)cc2)cc1C	none
Cc1ccc(CSc2nc3ncccc3[nH]2)cc1	none (no result: LGR2 antag)
CC(NCc1cccc(OCc2ccccc2)c1)C(O)c1ccccc1 (stereo not drawn)	none
COc1ccc2c3c([nH]c2c1)[C@H](CO)N(C(=O)CN(C)C)CC31CN(Cc2ccccc2)C1	none (no result: Peg3 prom inh, KKLEB cytotox, HSP90 refold inh, CF NFkB inh, Mdm2-MdmX inh)
COc1ccc(-c2c[n+]3c(n2-c2ccccc2)CCCCC3)cc1	none
COc1cccc(NC(=O)Nc2ccc3c(c2)N(C)C(=O)CS3)c1	Mdm2-MdmX inh 50 (no result: LGR2 antag) | Mdm2 MdmX conf inactive
CC(=O)OCC1=C[C@@H]2OC(=O)C3=CO[C@@H](O[C@@H]4O[C@H](CO)[C@@H](O)[C@H](O)[C@H]4O)[C@H]1[C@@H]32	none (no result: HSP90 refold inh)
CCOc1ccc(-c2c(C(=O)N/N=C(\C)c3cccnc3)nnn2-c2nonc2N)cc1	Mdm2-MdmX inh 64.0 | Mdm2 MdmX conf inactive

Compound activity from PubChem BioAssay.
